Among the data in PubChem BioAssay (EPA / NIEHS) are AC50 and outcome values, retold here.

Inconclusive results are not listed. Active and inactive are the calls of the source. How the source made its calls, unless noted: active means hit-call score of the fitted dose curve at least 0.9, where 1 is the maximum; inconclusive means response in the unintended direction; inactive means score below 0.9.

The nature of experiment [1]: CCTE_Padilla_ZF_144hpf_TERATOSCORE: (Legacy) CCTE's 144 Hour Post-fertilization zebrafish Assay Teratoscore, Padilla Lab (AID 2283679; active means hit-call score of the fitted dose curve at least 0.9, where 1 is the maximum; inactive means score below 0.9;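 on AC50: zebrafish embryos with chorions exposed by immersion from 6-8 hpf to 5 dpf with daily renewal; teratogenicity score from eye scoring of death hatching and malformations at 144 hpf; higher score means more developmental defects relative to DMSO baseline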). Summed up:
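Larvae scored by eye at 144 hpf for death, hatching and malformations after a day in clean Hanks'. Before that, daily-renewed exposure at 80 uM (0.4% DMSO, 26C) from roughly 6-8 hpf through 5 dpf, 4 embryos per chemical.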

Read-out in experiment [2]: HMG-CoA synthase (HMGCS2), HMGCS2 (gene 3158)
Description: CLD_HMGCS2_6hr: CellzDirect (CLD) Gene Expression Assay for HMG-CoA synthase (HMGCS2) at 6 hours (AID 2283682).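 Further: actives raise HMGCS2 transcript above the 0.2% DMSO vehicle baseline.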 Put shortly:
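HMGCS2 transcript induction read by quantitative nuclease protection with chemiluminescence, 6 h after dosing of primary human hepatocytes. Baseline was 0.2% DMSO vehicle; phase-contrast morphology gave a yes/no cytotoxicity annotation.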

Read-out in experiment [3]: Cytochrome P450 2B6 (Homo sapiens) (UniProt P20813)
Description: CLD_CYP2B6_24hr: CellzDirect (CLD) Gene Expression Assay for xenobiotic metabolism (CYP2B6) at 24 hours (AID 2283686). Summed up: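 qNPA chemiluminescent measurement of mRNA at 24 hours in human primary hepatocyte cultures from two donor preparations, with daily fresh dosing and 0.2% DMSO vehicle as baseline. Morphology-based cytotoxicity flagged yes/no.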

Read-out in experiment [4]: sulfotransferase (SULT2A), SULT2A1 (gene 6822)
The experiment can be described thus: CLD_SULT2A_24hr: CellzDirect (CLD) Gene Expression Assay for sulfotransferase (SULT2A) at 24 hours (AID 2283694). Summed up:
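mRNA is measured by qNPA: probe hybridisation, S1 nuclease digestion, chemiluminescence, in lysates from human primary hepatocytes harvested 24 h after daily dosing. Vehicle was 0.2% DMSO. Phase-contrast microscopy flagged cytotoxicity (yes/no).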

Read-out in experiment [5]: glucuronosyltransferase (UGT1A1), UGT1A1 (gene 54658)
Description: CLD_UGT1A1_24hr: CellzDirect (CLD) Gene Expression Assay for glucuronosyltransferase (UGT1A1) at 24 hours (AID 2283696). Summed up: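 UGT1A1 transcript induction was measured by quantitative nuclease protection assay (chemiluminescence) in human hepatocyte cultures 24 h after daily fresh dosing, with 0.2% DMSO as vehicle and baseline.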

Read-out in experiment [6]: xenobiotic metabolism (CYP1A2), CYP1A2 (gene 1544)
The experiment can be described thus: CLD_CYP1A2_24hr: CellzDirect (CLD) Gene Expression Assay for xenobiotic metabolism (CYP1A2) at 24 hours (AID 2283683). Summed up:
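CYP1A2 mRNA induction measured by quantitative nuclease protection (chemiluminescent) in human primary hepatocytes 24 h after multi-concentration chemical dosing with daily fresh solutions. DMSO (0.2%) baseline; positive-direction fitting; morphology-based cytotoxicity noted.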

Read-out in experiment [7]: Cytochrome P450 2C19 (Homo sapiens) (UniProt P33261)
Description: CLD_CYP2C19_24hr: CellzDirect (CLD) Gene Expression Assay for xenobiotic metabolism (CYP2C19) at 24 hours (AID 2283687).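 Further: activity means mRNA induction above DMSO vehicle baseline.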 Summed up: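 CYP2C19 mRNA was quantified by qNPA chemiluminescence after 24 h of daily dosing of cultured human primary hepatocytes from two donors; vehicle was 0.2% DMSO, and increases over DMSO baseline were fitted.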

Read-out in experiment [8]: Cytochrome P450 3A4 (Homo sapiens) (UniProt P08684)
The experiment can be described thus: CLD_CYP3A4_24hr: CellzDirect (CLD) Gene Expression Assay for xenobiotic metabolism (CYP3A4) at 24 hours (AID 2283689). Put shortly:
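CYP3A4 mRNA induction read by quantitative nuclease protection (chemiluminescence) 24 hr after dosing. Cultured human hepatocytes (two donor preparations) treated daily, vehicle 0.2% DMSO; phase-contrast morphology annotates cytotoxicity.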

Read-out in experiment [9]: Cytochrome P450 3A4 (Homo sapiens) (UniProt P08684)
Description: CLD_CYP3A4_48hr: CellzDirect (CLD) Gene Expression Assay for xenobiotic metabolism (CYP3A4) at 48 hours (AID 2283698). Put shortly: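 CYP3A4 induction read by qNPA chemiluminescence after 48 h, with fresh dosing solutions on consecutive days, in cultured human hepatocytes (two donors). Vehicle 0.2% DMSO as baseline; microscopy-based cytotoxicity annotated yes/no alongside data.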

Read-out in experiment [10]: Cytochrome P450 2B6 (Homo sapiens) (UniProt P20813)
Description: CLD_CYP2B6_48hr: CellzDirect (CLD) Gene Expression Assay for xenobiotic metabolism (CYP2B6) at 48 hours (AID 2283699).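 Further: actives raise transcript level above DMSO so potency reflects induction.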 Summed up: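 CYP2B6 transcript induction, read by quantitative nuclease protection (S1 digestion, chemiluminescent detection) 48 h after dosing, is fitted upward against 0.2% DMSO. Cultured human liver primary cells, two donor preparations, received fresh chemical daily over multiple concentrations.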

Read-out in experiment [11]: Broad substrate specificity ATP-binding cassette transporter ABCG2 (Homo sapiens) (UniProt Q9UNQ0)
Description: CLD_ABCG2_24hr: CellzDirect (CLD) Gene Expression Assay for ABC Transporter (ABCG2) at 24 hours (AID 2283685).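 On AC50: AC50 is for induction meaning signal gain over DMSO vehicle.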 Summed up:
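ABCG2 mRNA induction, read as gain of chemiluminescent signal over 0.2% DMSO, was measured by quantitative nuclease protection at 24 h. Cultured human liver hepatocytes were given fresh dosing solutions of test chemicals at several concentrations each day.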

Read-out in experiment [12]: ABC Transporter (ABCB1), ABCB1 (gene 5243)
The experiment can be described thus: CLD_ABCB1_24hr: CellzDirect (CLD) Gene Expression Assay for ABC Transporter (ABCB1) at 24 hours (AID 2283684). Summed up:
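ABCB1 mRNA induction versus 0.2% DMSO vehicle was read by qNPA chemiluminescence at 24 h. Cultured human hepatocytes from two donor preparations received daily fresh dosing, and phase-contrast cytotoxicity calls were annotated alongside the data.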

Read-out in experiment [13]: Cytochrome P450 2C9 (Homo sapiens) (UniProt P11712)
The experiment can be described thus: CLD_CYP2C9_24hr: CellzDirect (CLD) Gene Expression Assay for xenobiotic metabolism (CYP2C9) at 24 hours (AID 2283688). Put shortly:
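Induction of CYP2C9 mRNA was quantified by quantitative nuclease protection assay (chemiluminescence), gain of signal versus 0.2% DMSO vehicle, 24 h after dosing. Human primary hepatocytes (two donors) received fresh chemical daily at multiple concentrations; morphology-based cytotoxicity flagged yes/no.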

Read-out in experiment [14]: alkyl and aryl transferase (GSTA2), GSTA2 (gene 2939)
Description: CLD_GSTA2_24hr: CellzDirect (CLD) Gene Expression Assay for alkyl and aryl transferase (GSTA2) at 24 hours (AID 2283693). Summed up:
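GSTA2 transcript levels were quantified by quantitative nuclease protection assay in primary human hepatocytes 24 h after daily dosing with fresh solutions at multiple concentrations; 0.2% DMSO vehicle as baseline, cytotoxicity flagged morphologically.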

Read-out in experiment [15]: Cytochrome P450 3A4 (Homo sapiens) (UniProt P08684)
The experiment can be described thus: CLD_CYP3A4_6hr: CellzDirect (CLD) Gene Expression Assay for xenobiotic metabolism (CYP3A4) at 6 hours (AID 2283680). Summed up: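 CYP3A4 mRNA induction, 6 h after dosing of cultured primary human hepatocytes from two donors, read by quantitative nuclease protection (qNPA, chemiluminescence). Vehicle 0.2% DMSO as baseline; morphology-based cytotoxicity annotated yes/no.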

Read-out in experiment [16]: Cytochrome P450 2C19 (Homo sapiens) (UniProt P33261)
The experiment can be described thus: CLD_CYP2C19_48hr: CellzDirect (CLD) Gene Expression Assay for xenobiotic metabolism (CYP2C19) at 48 hours (AID 2283700).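 Further: fitted upward so actives raise CYP2C19 mRNA above the 0.2% DMSO vehicle.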 Summed up:
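CYP2C19 mRNA induction read by chemiluminescent quantitative nuclease protection assay after 48 h, with fresh compound added daily for two days to cultured human liver hepatocytes. Activity fitted upward against 0.2% DMSO vehicle.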

Read-out in experiment [17]: ABC Transporter (ABCB1), ABCB1 (gene 5243)
Description: CLD_ABCB1_48hr: CellzDirect (CLD) Gene Expression Assay for ABC Transporter (ABCB1) at 48 hours (AID 2283695). Put shortly: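 ABCB1 mRNA was measured by quantitative nuclease protection assay (chemiluminescence) 48 h after dosing. Human hepatocyte cultures from two separate donors received fresh dosing solutions daily for two days, with 0.2% DMSO as vehicle. Positive-direction fit against DMSO.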

Sequence of Cytochrome P450 3A4 (Homo sapiens) (P08684 whole entry, looked up): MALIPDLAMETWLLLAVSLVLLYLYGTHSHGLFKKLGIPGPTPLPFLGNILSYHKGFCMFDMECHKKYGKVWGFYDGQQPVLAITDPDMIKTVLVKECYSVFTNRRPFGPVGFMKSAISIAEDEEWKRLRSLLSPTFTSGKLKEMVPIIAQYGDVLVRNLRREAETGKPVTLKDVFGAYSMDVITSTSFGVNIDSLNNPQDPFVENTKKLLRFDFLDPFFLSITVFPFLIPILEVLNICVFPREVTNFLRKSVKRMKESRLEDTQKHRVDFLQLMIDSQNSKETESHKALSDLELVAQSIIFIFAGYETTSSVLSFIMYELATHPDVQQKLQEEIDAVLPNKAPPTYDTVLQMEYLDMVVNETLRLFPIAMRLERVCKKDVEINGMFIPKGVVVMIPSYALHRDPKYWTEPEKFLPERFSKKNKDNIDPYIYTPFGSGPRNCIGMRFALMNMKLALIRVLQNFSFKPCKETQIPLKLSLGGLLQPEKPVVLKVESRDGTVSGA
Sequence of Broad substrate specificity ATP-binding cassette transporter ABCG2 (Homo sapiens) (Q9UNQ0 whole entry, looked up): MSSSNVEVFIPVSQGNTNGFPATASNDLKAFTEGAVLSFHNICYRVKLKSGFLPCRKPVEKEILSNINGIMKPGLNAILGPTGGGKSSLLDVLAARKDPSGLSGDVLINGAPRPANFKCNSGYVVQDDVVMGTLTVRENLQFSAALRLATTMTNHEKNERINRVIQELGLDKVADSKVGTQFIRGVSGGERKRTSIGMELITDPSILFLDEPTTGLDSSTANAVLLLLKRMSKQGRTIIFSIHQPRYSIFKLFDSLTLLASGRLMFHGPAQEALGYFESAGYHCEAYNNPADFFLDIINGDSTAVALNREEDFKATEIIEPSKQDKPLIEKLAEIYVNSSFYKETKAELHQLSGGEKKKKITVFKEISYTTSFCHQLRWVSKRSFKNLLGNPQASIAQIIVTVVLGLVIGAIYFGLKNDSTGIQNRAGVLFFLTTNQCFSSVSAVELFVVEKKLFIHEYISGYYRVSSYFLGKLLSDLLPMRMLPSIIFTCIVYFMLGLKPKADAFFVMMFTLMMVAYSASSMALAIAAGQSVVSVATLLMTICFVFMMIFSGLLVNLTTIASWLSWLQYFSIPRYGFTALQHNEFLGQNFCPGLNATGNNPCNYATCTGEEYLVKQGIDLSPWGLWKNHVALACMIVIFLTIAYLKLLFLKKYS
Sequence of Cytochrome P450 2C19 (Homo sapiens) (P33261 whole entry, looked up): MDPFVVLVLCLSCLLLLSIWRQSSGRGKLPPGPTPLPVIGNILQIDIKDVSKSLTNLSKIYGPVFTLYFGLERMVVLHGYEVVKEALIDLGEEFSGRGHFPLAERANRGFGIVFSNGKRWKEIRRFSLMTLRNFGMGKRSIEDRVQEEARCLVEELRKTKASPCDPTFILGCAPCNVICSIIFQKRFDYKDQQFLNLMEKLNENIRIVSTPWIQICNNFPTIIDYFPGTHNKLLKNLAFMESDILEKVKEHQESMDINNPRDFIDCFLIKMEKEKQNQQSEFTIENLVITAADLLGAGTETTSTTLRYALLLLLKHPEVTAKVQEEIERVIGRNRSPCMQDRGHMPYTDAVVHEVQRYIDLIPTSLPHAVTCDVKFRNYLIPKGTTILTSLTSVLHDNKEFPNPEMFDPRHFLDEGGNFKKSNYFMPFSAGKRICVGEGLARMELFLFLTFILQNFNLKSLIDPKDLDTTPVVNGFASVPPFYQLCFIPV

In the case of `CCOP(=S)(OCC)Oc1cc(C)nc(C(C)C)n1`, the half-maximal activity concentration (AC50) in experiment [1] is 62.7 µM (active); in experiment [3], 0.747 µM (active); in experiment [5] it was 1.92 µM (active). Moreover, the result in experiment [2] and in experiment [4] was inactive.
Take `CC(C)[C@H](C(=O)O[C@H](C#N)c1cccc(Oc2ccccc2)c1)c1ccc(Cl)cc1`: the results for the AC50 in experiment [1], in [9] and in [10] were 0.166 µM (active), 20 µM (active) and 8.04 µM (active), respectively. In addition, the outcome in [6], in experiment [3], in [7], in experiment [8], in experiment [4] and in experiment [5] was inactive.
With `CCCOCC(=Nc1ccc(Cl)cc1C(F)(F)F)n1ccnc1`, the AC50 was 2.07 µM (active) in [1], 20 µM (active) in experiment [11], 1.9 µM (active) in experiment [8] and 1.89 µM (active) in [9]. For the same compound, the compound was classed as inactive in experiment [2], in experiment [3] and in experiment [5].
For `COc1ccc(C(=CC(=O)N2CCOCC2)c2ccc(Cl)cc2)cc1OC`, the half-maximal activity concentration (AC50) is 23.6 µM (active) in experiment [1], 3.59 µM (active) in experiment [3], 2.09 µM (active) in [8] and 1.9 µM (active) in experiment [9]. Moreover, the outcome in experiment [12], in experiment [11], in [13], in [14] and in experiment [5] was inactive.
Consider `Cc1nn(-c2cc(NS(C)(=O)=O)c(Cl)cc2Cl)c(=O)n1C(F)F`, for which the AC50 is 56.9 µM (active) in experiment [1]; 1.62 µM (active) in [15]; 4.18 µM (active) in [3]; 0.376 µM (active) in [8]; 2.46 µM (active) in experiment [9]; 6.7 µM (active) in experiment [10]. For the same compound, the result in experiment [6], in experiment [11], in experiment [5] and in [16] was inactive.
With `CCOP(=S)(OCC)OC(Cl)C(Cl)(Cl)Cl` (centres undefined), the AC50 in experiment [1] was 4.82 µM (active); in experiment [3] it was 0.201 µM (active); in experiment [8], 6.19 µM (active); in [9] it was 9.51 µM (active); in [10] it was 0.0135 µM (active). For the same compound, the outcome in experiment [2], in [12], in [11], in experiment [7], in experiment [13] and in experiment [17] was inactive. In addition, in experiment [5], the compound was called inactive.
In the case of `Cc1ccn2nc(S(=O)(=O)Nc3c(F)cccc3F)nc2n1`, the compound was called inactive in experiment [1], in [12], in experiment [11], in experiment [3], in [13] and in experiment [8]. The compound was called inactive in [5], in experiment [10] and in [16]. Also, in [9], the AC50 is 3.97 µM (active).
Consider `CCc1cccc(CC)c1N(COC)C(=O)CCl`, for which the AC50 is 35.4 µM (active) in [1], 1.93 µM (active) in [15], 2.69 µM (active) in experiment [3] and 15.7 µM (active) in experiment [8]. The call in [11], in [13], in experiment [5] and in experiment [9] was inactive.
Regarding `Cc1cc(C2CC2)nc(Nc2ccccc2)n1`, the AC50 is 15.3 µM (active) in experiment [1] and 3.97 µM (active) in [3]. The call in [5] and in experiment [9] was inactive.

As usually defined, the AC50 is the midpoint of the concentration-response curve, whichever way the signal moves.
